Laboratory results taken from PubChem BioAssay (NCATS).
Results filed as inconclusive are left out. Calls of active or inactive are those of the source. Unless noted, the call rests on the fitted dose curve; in most records, active means well fitted curve in the direction sought with a large enough effect; inconclusive means small, poorly fitted or top-dose-only effect, or another doubt; inactive means no such curve, though single readings can be large; an effect the other way counts as inactive or inconclusive.

What was measured:
[1] = target: Cytochrome P450 2D6 (Homo sapiens) (UniProt P10635); assay: Cytochrome P450 family 2 subfamily D member 6 (CYP2D6) small molecule antagonists: luciferase biochemical (cell-free) qHTS assay (AID 1645840; active means well fitted curve in the direction sought with a large enough effect in the repeat runs; an effect the other way counts as inactive or inconclusive; further: nearly all actives have a fitted effect of over 55% in size; further: potency means the concentration at half of the fitted maximal effect)
Cytochrome P450 2D6 (Homo sapiens), sequence (P10635 whole entry, looked up): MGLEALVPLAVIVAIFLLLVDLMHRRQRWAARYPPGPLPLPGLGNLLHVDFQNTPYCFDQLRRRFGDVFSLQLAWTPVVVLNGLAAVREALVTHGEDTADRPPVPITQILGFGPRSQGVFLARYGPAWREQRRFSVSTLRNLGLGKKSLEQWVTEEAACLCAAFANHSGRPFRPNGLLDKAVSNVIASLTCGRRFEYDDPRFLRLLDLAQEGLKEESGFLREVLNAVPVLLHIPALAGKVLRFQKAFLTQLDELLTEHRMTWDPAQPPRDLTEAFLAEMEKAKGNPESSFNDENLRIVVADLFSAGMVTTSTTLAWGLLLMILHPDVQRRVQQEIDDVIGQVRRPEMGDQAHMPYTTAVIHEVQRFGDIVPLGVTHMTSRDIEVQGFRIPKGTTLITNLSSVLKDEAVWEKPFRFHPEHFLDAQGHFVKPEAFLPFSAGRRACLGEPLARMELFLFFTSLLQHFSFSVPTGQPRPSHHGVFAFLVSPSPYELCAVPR
Summary of the method: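 P450-Glo CYP2D6 system: proluciferin substrate converted by enzyme to luciferin, read by luminescence proportional to activity. Enzyme-substrate mix with compound 10 min at room temperature, then NADPH regeneration 1 h before detection reagent.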

[2] = Primary qHTS for inhibitors of nuclear receptor binding SET domain protein 2 (NSD2) in an isogenic RCH-ACV NSD2 p.E1099K mutant (9B) (AID 1645876); further: nearly all actives have a fitted effect of over 70% in size; further: potency means the concentration at half of the fitted maximal effect
[3] = Primary qHTS for inhibitors of nuclear receptor binding SET domain protein 2 (NSD2) in an RCH-ACV wild type WT cells (2C) (AID 1645877); further: nearly all actives have a fitted effect of over 70% in size; further: potency means the concentration at half of the fitted maximal effect
[4] = target: Catechol O-methyltransferase (Homo sapiens) (UniProt P21964); assay: Confirmatory Screen for Target Class Profiling of Small Molecule Inhibitors of Methyltransferases (AID 1745852); conditions: MTase-Glo luminescence, SAH detection, recombinant enzyme; measured here: COMT max response; stronger effect = lower value
Catechol O-methyltransferase (Homo sapiens), sequence (P21964 whole entry, looked up): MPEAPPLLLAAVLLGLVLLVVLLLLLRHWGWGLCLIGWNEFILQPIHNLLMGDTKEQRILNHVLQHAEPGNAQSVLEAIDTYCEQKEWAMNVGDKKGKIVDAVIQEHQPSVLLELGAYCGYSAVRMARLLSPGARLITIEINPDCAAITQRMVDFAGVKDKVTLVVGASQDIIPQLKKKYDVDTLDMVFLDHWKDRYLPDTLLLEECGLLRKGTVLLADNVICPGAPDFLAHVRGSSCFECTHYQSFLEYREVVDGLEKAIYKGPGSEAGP

Q: What does the source list for `Nc1nc(Nc2ccc(S(N)(=O)=O)cc2)n(C(=S)Nc2c(F)cccc2F)n1`?
A: Potency [1]: 10.7 µM (active); Potency [2]: inactive; Potency [3]: inactive

Q: Which results are given for `CN1CCC(Nc2nc(Nc3ccc(Oc4ccccc4)cc3)c3c(=O)[nH]cc(Br)c3n2)CC1`?
A: Potency [1]: 5.35 µM (active); Potency [2]: 1.83 µM (active); Potency [3]: 0.916 µM (active)

Q: What does the source list for `Cn1cc(S(=O)(=O)c2ccc(Cl)cc2)c2cccc(N3CCNCC3)c21`?
A: Potency [1]: 13.5 µM (active); Potency [2]: 18.3 µM (active); Potency [3]: 11.5 µM (active)

Q: Which results are given for `COc1ccc(N2CCOCC2)c2sc(NC(=O)N3CCC(C)(O)CC3)nc12`?
A: Potency [1]: 16.9 µM (active); Potency [2]: inactive; Potency [3]: inactive

Q: What does the source list for `O=C(O)CC1CCC(c2ccc(-c3ccc4nc(C(=O)NCc5ccc(OC(F)(F)F)cc5)cn4c3)cc2)CC1` (stereo not given)?
A: Potency [1]: inactive; Potency [2]: inactive; Potency [3]: inactive

Q: With `Cc1onc(C(=O)N2CCN(C(c3ccc(Cl)cc3)c3ccc(Cl)cc3)CC2)c1[N+](=O)[O-]` as the compound, how does the Potency [1] read?
A: inactive

Q: And the Potency [2]?
A: 0.23 µM (active)

Q: What about the Potency [3] of the same compound?
A: 0.145 µM (active)

Q: Which results are given for `CCOC(=O)Nc1cc(-c2ccc(C)c(NS(C)(=O)=O)c2)nn2c(C)nnc12`?
A: Potency [1]: inactive; Potency [2]: 0.728 µM (active); Potency [3]: 0.515 µM (active)

Q: Which Potency [1] does the source give for `COc1cccc(Nc2ncnn3ccc(CN4CC[C@@H](N)[C@H](O)C4)c23)c1` here?
A: 9.52 µM (active)

Q: What about the Potency [2] of the same compound?
A: 4.68 µM (active)

Q: What about the Potency [3] of the same compound?
A: 4.68 µM (active)

Q: With `C[C@@H](O)[C@H](NC(=O)c1ccc(C#Cc2ccc(CN3CCOCC3)cc2)cc1)C(=O)NO` as the compound, how does the Potency [1] read?
A: inactive

Q: What about the Potency [3] of the same compound?
A: inactive

Q: For `CCOC(=O)CCN(C(=O)c1ccc2c(c1)nc(CNc1ccc(C(=N)N)cc1)n2C)c1ccccn1`, which Potency [1] is on record?
A: inactive

Q: And the Potency [2]?
A: inactive

Q: What about the Potency [3] of the same compound?
A: inactive

Q: What about the activity [4] of the same compound?
A: -3.92%
